Assay results taken from PubChem BioAssay (NCI).
This is part of a sample that, as a whole, favours compounds with a hit. Of some 79,000 tested, about 15% had one in any assay. Values without a mark were called inactive. Active and inactive are the calls of the source. No stated cut-off is given here; in the data, active means growth inhibition above about 70%; inactive means the rest.

Columns and labels:
[1] = NCI Yeast Anticancer Drug Screen. Data for the rad50 strain (AID 155);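 further: 0% = growth of vehicle-only cultures of the same strain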; conditions: S. cerevisiae rad50 strain growth inhibition, hits give high values
Summary of the method: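 Growth of the mutant yeast was measured after compound exposure and referenced to vehicle-treated cultures.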

[2] = NCI Yeast Anticancer Drug Screen. Data for the mec2-1 strain (AID 157); conditions: S. cerevisiae mec2-1 strain, hits give high values
Summary of the method: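 Each compound was tested on mec2-1 yeast, a strain altered in DNA damage repair or cell cycle control. Growth inhibition is reported relative to vehicle.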

[3] = NCI Yeast Anticancer Drug Screen. Data for the sgs1 mgt1 strain (AID 161);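 further: 0% = growth of cultures given vehicle only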; conditions: S. cerevisiae sgs1 mgt1 strain, hits give high values
Summary of the method: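 Test agents were incubated with a DNA-repair-mutant yeast strain. Growth was then read and compared against vehicle-treated controls.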

[4] = NCI Yeast Anticancer Drug Screen. Data for the cln2 rad14 strain (AID 165);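 further: 0% = growth equal to vehicle treated cultures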; conditions: S. cerevisiae cln2 rad14 strain, hits give high values
Summary of the method: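 Test compounds were added to cln2 rad14 yeast cultures; inhibition of growth was then determined by comparison with vehicle treatment.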

[5] = NCI Yeast Anticancer Drug Screen. Data for the bub3 strain (AID 167); conditions: S. cerevisiae bub3 mutant strain, hits give high values
Summary of the method: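 Whole-cell yeast assay. The mutant strain was incubated with compounds, and growth inhibition was determined by comparison with vehicle-treated cells.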

[6] = NCI Yeast Anticancer Drug Screen. Data for the mlh1 rad18 strain (AID 175); conditions: S. cerevisiae mlh1 rad18 strain growth inhibition, hits give high values
Summary of the method: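 Inhibition values reflect reduced growth of mutant yeast versus vehicle-treated controls following compound exposure; the mutations affect DNA damage repair.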

[7] = at 5.0 µM (retest, dose inferred, filed as 0.5)
[8] = at 50.0 µM (retest, dose inferred, filed as 5.0)

SMILES	growth inhibition [1, 7]	growth inhibition [1, 8]	growth inhibition ([1]; at 50.0 µM)	growth inhibition [2, 7]	growth inhibition [2, 8]	growth inhibition ([2]; at 50.0 µM)	growth inhibition [3, 7]	growth inhibition [3, 8]	growth inhibition ([3]; at 50.0 µM)	growth inhibition [4, 7] [%]	growth inhibition [4, 8]	growth inhibition ([4]; at 50.0 µM)	growth inhibition [5, 7]	growth inhibition [5, 8]	growth inhibition ([5]; at 50.0 µM)	growth inhibition [6, 7]	growth inhibition [6, 8]	growth inhibition ([6]; at 50.0 µM)
CSc1nc(C)c(C(=O)CCN2CCOCC2)s1	-7%	67%	99.5% (active)	11%	99% (active)	99.6% (active)	-4%	75% (active)	99.6% (active)	-6	89% (active)	93% (active)	-12%	92% (active)	47.6%	-5%	88% (active)	99.2% (active)
CC1(C)C=CC2=C(O1)C(=O)c1ccccc1C2=O	9%	76% (active)	39.6%	8%	77% (active)	-0.85%	18%	88% (active)	73.2% (active)	-7	12%	6.9%	67%	95% (active)	48.4%	16%	89% (active)	44.5%
CN(Cc1cc(Cl)cc(Cl)c1O)Cc1c(O)ccc2ccccc12	31%	100% (active)	98.5% (active)	14%	100% (active)	98.3% (active)	10%	99% (active)	98.7% (active)	-34	99% (active)	98.1% (active)	-11%	100% (active)	98.6% (active)	12%	99% (active)	98.5% (active)
Fc1cccc(C2SCc3nc4ccccc4n32)c1F (stereo not given)	-4%	2%	63.3%	-5%	23%	54.8%	-3%	28%	76.2% (active)	-12	-7%	40.2%	-5%	14%	73.3% (active)	-8%	7%	92% (active)
CCCCCCCCCCCCCCC(C(=O)O)S(=O)(=O)O (stereo not given)	0%	85% (active)	98.9% (active)	-1%	58%	99.7% (active)	-3%	69%	87% (active)	-2	70% (active)	95.7% (active)	-4%	66%	99.6% (active)	0%	83% (active)	99.6% (active)
CCC(C)SSc1ccccc1C(=O)Nc1ccc(Cl)cc1 (stereo not given)	3%	52%	79.5% (active)	14%	93% (active)	93.9% (active)	-12%	83% (active)	91.7% (active)	-5	85% (active)	74.1% (active)	-2%	93% (active)	91.3% (active)	7%	91% (active)	87.7% (active)
Cc1c(O)c2c(c(O)c1Br)C(=O)C=CC2=O	88% (active)	96% (active)	70.8% (active)	93% (active)	98% (active)	90.5% (active)	74% (active)	98% (active)	90.5% (active)	49	97% (active)	87.3% (active)	98% (active)	98% (active)	89.1% (active)	96% (active)	97% (active)	90.8% (active)
CCCCCC/C=C\C=O	-1%	4%	67.7%	-6%	13%	37.1%	3%	17%	64%	-6	12%	52%	-2%	6%	79.5% (active)	0%	5%	51.4%
CCNC(=O)COc1ccc(Cl)cc1Cl	-2%	10%	-17.6%	-10%	2%	-19.4%	0%	-6%	-15.4%	7	13%	38.8%	-5%	-3%	-29.4%	8%	2%	-27.4%
OCCC(CCN1CCOCC1)(c1ccccc1)C1(O)CCCC1 (stereo not given)	3%	3%	-2.95%	5%	2%	45.3%	8%	3%	74.4% (active)	2	2%	71.2% (active)	-3%	-4%	61.4%	-2%	-2%	73.8% (active)
